Assay outcomes from PubChem BioAssay.
Sampled rows, rich in hits. Any-hit rate of the full collection: about 3.7%.
Anthrax LF inh2 = anthrax lethal factor protease inhibition; P15917; multiplex microsphere protease cleavage assay, LF; inhibition, % at 10 µM; 0.12% of 360,000 active; AID 588501; note: plate controls were buffer without enzyme for full effect and enzyme alone for no effect
BoNT F protease = inhibitors of Botulinum neurotoxin F light chain protease; Multiplex microsphere protease cleavage assay, flow cytometry; inhibition, % at 10 µM; 0.22% of 360,000 active; AID 588497; in the data active = inhibition above about 35%, passing the limit was not always enough; note: plate controls were buffer without enzyme for full effect and enzyme alone for no effect
BoNT-A LC inh2 = BoNT A light chain protease inhibition; multiplex microsphere protease substrate cleavage, flow cytometry; inhibition, % at 10 µM; 0.17% of 360,000 active; AID 588499; note: plate controls were buffer without enzyme for full effect and enzyme alone for no effect
Vc quorum ag-1 = quorum light induction in luxS cqsA deficient V. cholerae; 0.16% of 350,000 active; V. cholerae BH1578 lux reporter, luminescence, 6 h; activation, % at 18.7 µM; in the data active = activation mostly above about 9.7%, no sharp cut-off
Autofluor counter = flagged as autofluorescent in microsphere protease counterscreen; compound autofluorescence counterscreen, microsphere flow cytometry; hits give high values; 3.1% of 360,000 active; fluorescence intensity (no concentration beside the values); AID 624483; in the data active = fluorescence intensity above about 16000
BJeLR lethal = kills HRASV12-expressing BJeLR cells; BJeLR (HRASV12) viability, CellTiter-Glo ATP luminescence, 48 h; inhibition, % (no concentration beside the values); 0.17% of 300,000 active; in the data active = inhibition above about 50%
Vc quorum ag-2 = inducers of V. cholerae quorum light production without autoinducers | activation, % at 50 µM | 620 tested, under 10 active | V. cholerae BH1578 lux reporter, luminescence, 6 h | AID 602243 | shares compounds with Vc quorum ag-1; call rule not given here
* hit, by the source's call. Cut-off read from the data, not from the text of the source, unless noted: active = inhibition above about 30%; inconclusive = no clear call, values can overlap the other calls; inactive = below that.

Results for S=c1nc(-c2ccccc2)c(-c2ccccc2)n[nH]1 ?
Anthrax LF inh2: 4; BoNT F protease: -15; BoNT-A LC inh2: 0; Vc quorum ag-1: inactive; Autofluor counter: 3044; BJeLR lethal: 7

How did Cc1ccc(S(=O)(=O)N2CCC(=O)N([C@H](COCc3ccc(Cl)cc3)C(C)C)CC2)cc1 do in these assays?
Anthrax LF inh2: -5; BoNT F protease: -18; BoNT-A LC inh2: -1; Autofluor counter: 5002

Results for CN(C)CCCNc1nc2cc(-c3ccc(F)cc3)sc2c(=O)n1C ?
Anthrax LF inh2: -6; BoNT F protease: -4; BoNT-A LC inh2: 0; Vc quorum ag-1: -1; Autofluor counter: 3868

What do the screens show for `CNc1cc(-c2cnn(CC(C)C)c2)ncn1`?
Anthrax LF inh2: -6; BoNT F protease: -12; BoNT-A LC inh2: -2; Vc quorum ag-1: -1; Autofluor counter: 4086

Results for O=C(NCc1ccccc1)c1csc2c1CCCC2 ?
Anthrax LF inh2: 1; BoNT F protease: -1; BoNT-A LC inh2: 0; Vc quorum ag-1: inactive; Autofluor counter: 2622; BJeLR lethal: -5

How did COC(C(=O)Nc1ccccc1C(=O)N1CCOCC1)c1ccccc1 (configuration not stated) do in these assays?
Anthrax LF inh2: 3; BoNT F protease: -2; BoNT-A LC inh2: 2; Vc quorum ag-1: 11; Autofluor counter: 5603; BJeLR lethal: -12; Vc quorum ag-2: 0

What do the screens show for `CCC(=O)c1ccc(N2CCCCCC2)c(F)c1`?
Anthrax LF inh2: 2; BoNT F protease: 12; BoNT-A LC inh2: 0; Vc quorum ag-1: 44*; Autofluor counter: 3071; BJeLR lethal: -3; Vc quorum ag-2: -100

What do the screens show for `COc1ccc(C2/C(=C(/O)c3ccccc3)C(=O)C(=O)N2c2ccccn2)cc1` (configuration not stated)?
Anthrax LF inh2: -11; BoNT F protease: inconclusive; BoNT-A LC inh2: -3; Vc quorum ag-1: -1; Autofluor counter: 3161; BJeLR lethal: -3

How did CN(C)CCCOC(=O)c1sc2ccccc2c1Cl do in these assays?
Anthrax LF inh2: 1; BoNT F protease: -6; BoNT-A LC inh2: 0; Vc quorum ag-1: 0; Autofluor counter: 4382; BJeLR lethal: -9

How did CC(C)(C)NC(=O)NC(=O)CSc1ncc(C(F)(F)F)cc1Cl do in these assays?
Anthrax LF inh2: -3; BoNT F protease: -5; BoNT-A LC inh2: 0; Vc quorum ag-1: inactive; Autofluor counter: 8099; BJeLR lethal: 0

What do the screens show for `Cc1ccc(C)c(NC(=O)CN(C)C(=O)CCN2C(=O)c3ccccc3C2=O)c1`?
Anthrax LF inh2: -2; BoNT F protease: -12; BoNT-A LC inh2: -1; Vc quorum ag-1: 25*; Autofluor counter: 2188; BJeLR lethal: -3; Vc quorum ag-2: 0

Results for COC(=O)c1cc(COC(=O)c2ccc(OC)c(S(=O)(=O)N3CCCC3)c2)oc1C ?
Anthrax LF inh2: -2; BoNT F protease: -2; BoNT-A LC inh2: 0; Vc quorum ag-1: 12; Autofluor counter: 2523; BJeLR lethal: -3; Vc quorum ag-2: 0

Results for NC(=O)C1CCN(C(c2ccccc2)c2nnnn2C2CCCC2)CC1 (configuration not stated) ?
Anthrax LF inh2: 3; BoNT F protease: 13; BoNT-A LC inh2: 1; Vc quorum ag-1: inactive; Autofluor counter: 3152; BJeLR lethal: 0

Results for C=CCN1C(=O)c2ccc(C(=O)N(CC)CC(=O)Nc3cc(Cl)ccc3C)cc2C1=O ?
Anthrax LF inh2: 1; BoNT F protease: 5; BoNT-A LC inh2: 6; Vc quorum ag-1: 15*; Autofluor counter: inconclusive; BJeLR lethal: 6; Vc quorum ag-2: 0

What do the screens show for `CCNc1c2c3c(cccc3n(C)c1=O)C(=O)c1ccccc1-2`?
BJeLR lethal: 0

How did CCCS(=O)(=O)NC(=O)C1(C)CCN(C(=O)c2ccc3ccccc3c2)C1 (configuration not stated) do in these assays?
Anthrax LF inh2: -4; BoNT F protease: -6; BoNT-A LC inh2: 0; Vc quorum ag-1: inactive; Autofluor counter: 3069

How did Cc1cc(C)n(-c2cc(N3CCOCC3)ncn2)n1 do in these assays?
Anthrax LF inh2: -2; BoNT F protease: -4; BoNT-A LC inh2: -1; Vc quorum ag-1: 2; Autofluor counter: 6135; BJeLR lethal: -7

How did O=c1c2c3c(sc2ncn1Cc1ccc(F)cc1)CCC3 do in these assays?
Anthrax LF inh2: 10; BoNT F protease: 4; BoNT-A LC inh2: 10; Vc quorum ag-1: 25; Autofluor counter: 4632; BJeLR lethal: 1; Vc quorum ag-2: 0

What do the screens show for `CCC(C(=O)OC)n1cnc2c(nnn2-c2ccc(OC)cc2)c1=O` (configuration not stated)?
Anthrax LF inh2: -2; BoNT F protease: 5; BoNT-A LC inh2: 0; Vc quorum ag-1: 0; Autofluor counter: 10840; BJeLR lethal: 2

Results for O=C(NCC1CC1)c1ccc(-n2ccnc2)c2ccoc12 ?
Anthrax LF inh2: 1; BoNT F protease: -3; BoNT-A LC inh2: 0; Vc quorum ag-1: 0; Autofluor counter: 3630

What do the screens show for `CCCc1ccc2oc(C(=O)N(Cc3ccncc3)CC3CCCO3)c(C)c2c1` (configuration not stated)?
Anthrax LF inh2: 0; BoNT F protease: -8; BoNT-A LC inh2: 0; Vc quorum ag-1: 12; Autofluor counter: 5821; BJeLR lethal: 8; Vc quorum ag-2: 0

Results for COc1ccc(NS(=O)(=O)c2cccc(C(=O)N3CCCC(C)C3)c2)cc1 (configuration not stated) ?
Anthrax LF inh2: 0; BoNT F protease: -10; BoNT-A LC inh2: -6; Vc quorum ag-1: 19; Autofluor counter: inconclusive; BJeLR lethal: 2; Vc quorum ag-2: 0

How did COc1ccc(CCNC(=O)COc2cc(=O)n(C)c3ccccc23)cc1OC do in these assays?
Anthrax LF inh2: -2; BoNT F protease: -3; BoNT-A LC inh2: 0; Vc quorum ag-1: 0; Autofluor counter: 2266; BJeLR lethal: -2

Results for O=C(c1ccc(C(=O)N2CCOCC2)nc1)N1CCOCC1 ?
Anthrax LF inh2: -2; BoNT F protease: 8; BoNT-A LC inh2: 1; Vc quorum ag-1: 17*; Autofluor counter: 9271; BJeLR lethal: -2; Vc quorum ag-2: 0
